hcDAF12 agonist = H. contortus DAF-12 activation, primary screen. HEK293 hcDAF-12 lit1-tk-luc reporter, luminescence; 0% DMSO, 100% Δ7-dafachronic acid. activation, % at 6.8 µM. 370,000 tested, 1.4% active. AID 652067;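 active = activation above the mean of all tested compounds plus 3 SD, cut at about 5.5% in these data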;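 note: 100% = response to 3 µM Δ7-dafachronic acid high control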
DAX1 inh-1 = inhibitors of DAX1 repression of SF-1 activated StAR promoter; HEK293T StAR-luciferase reporter, SF-1/DAX-1 repression relief; inhibition, % at 6.8 µM; 370,000 tested, 1.1% active; AID 652010;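 active = inhibition above the mean over all tested compounds plus 3 SD, cut at about 3.6% in these data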;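 note: 0% = DAX-1 cells with DMSO and 100% = cells lacking DAX-1 with DMSO; higher inhibition means more luminescence from relief of DAX-1 repression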
hgDAF-12 ag = hgDAF-12 agonism, primary luciferase screen; 370,000 tested, 1.8% active; AID 687014; HEK293 GAL4-hgDAF12 UAS-luciferase reporter, agonist luminescence; normalized to butyrate control; activation, % at 6.8 µM;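 active = activation above a cutoff set at the mean of all screened compounds plus 3 SD, cut at about 10% in these data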;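 note: 0% = DMSO wells and 100% = sodium butyrate wells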
DAX1 inh-2 = NR0B1 (DAX1) inhibition; P51843; HEK293 Gal4-DAX1 luciferase reporter, luminescence; inhibition, % at 6.75 µM; 340,000 tested, 0.99% active;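 active = inhibition above the mean over all tested compounds plus 3 SD, cut at about 4.2% in these data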;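 note: 0% = DAX1-transfected cells with DMSO and 100% = empty-vector control cells with DMSO; inhibition shows as a rise in luminescence from relieved DAX1 repression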
ssDAF12 agonist = activates DAF-12 receptor from parasite S. stercoralis; HEK293 ssDAF-12/GRIP1 lit1-tk-luc reporter, luminescence; % of 3 µM dafachronic acid response; activation, % at 6.8 µM; 370,000 tested, 1% active;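 active = activation above the mean over all tested compounds plus 3 SD, cut at about 0.9% in these data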;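 note: 0% = DMSO-only wells and 100% = 3 µM delta7-dafachronic acid wells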
Rev-erbA mod = modulators of human Rev-erb alpha DNA binding; Rev-erbα–FITC-DNA binding, fluorescence polarization, 90 min; activity, % at 10 µM; AID 1259318; 370,000 tested, 0.79% active; P20393;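 active = activity above about 14%, limit read from the data; passing the limit was not always enough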;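 note: 0% = DMSO wells with 35 nM protein and 100% = DMSO wells with 750 nM protein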
Target sequence (P20393 whole entry, looked up): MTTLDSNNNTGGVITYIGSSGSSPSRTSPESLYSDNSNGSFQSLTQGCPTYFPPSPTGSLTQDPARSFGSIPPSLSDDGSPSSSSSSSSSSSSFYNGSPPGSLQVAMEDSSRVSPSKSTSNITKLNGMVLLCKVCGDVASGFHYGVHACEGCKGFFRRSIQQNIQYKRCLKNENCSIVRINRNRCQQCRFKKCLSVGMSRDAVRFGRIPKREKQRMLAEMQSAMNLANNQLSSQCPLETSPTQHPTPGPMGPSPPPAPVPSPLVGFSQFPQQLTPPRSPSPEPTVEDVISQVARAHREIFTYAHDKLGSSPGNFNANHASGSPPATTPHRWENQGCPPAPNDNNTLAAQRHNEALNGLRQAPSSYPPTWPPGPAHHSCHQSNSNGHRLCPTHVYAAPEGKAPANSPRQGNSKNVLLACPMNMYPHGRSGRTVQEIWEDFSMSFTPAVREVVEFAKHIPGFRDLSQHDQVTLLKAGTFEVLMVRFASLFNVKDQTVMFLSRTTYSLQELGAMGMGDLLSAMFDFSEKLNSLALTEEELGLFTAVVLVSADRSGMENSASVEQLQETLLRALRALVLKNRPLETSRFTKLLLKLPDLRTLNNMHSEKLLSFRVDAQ
LXRb hcDAF ctr = activates human LXR-beta, counter-screen for hcDAF-12 agonists | shares compounds with hcDAF12 agonist | HEK293 Gal4-LXR tk-luc reporter, luminescence, 24 h; normalized: DMSO 0%, positive control 100% | activation, % at 6.8 µM | 3,400 tested, under 10 active;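 active = mean percent activation of the reporter above a cutoff set as the average over tested compounds plus their standard deviation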
hcDAF12 ag = confirmation of H. contortus DAF-12 agonists; shares compounds with hcDAF12 agonist; HEK293 hcDAF-12 lit1-tk-luc reporter, luminescence; % of Δ7-dafachronic acid response; activation, % at 6.8 µM; 3,400 tested, 61% active; AID 743032;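 active = mean activation across triplicate tests above the threshold derived from the earlier primary screen, cut at about 5.5% in these data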;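 note: 0% = DMSO only wells and 100% = 3 µM Δ7-dafachronic acid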
Starred values were filed as active, the others as inactive; / = no result shown. Rows were chosen to be rich in hits. Some 4.8% of all compounds tested hit in one or more screens of this group.

SMILES	hcDAF12 agonist	DAX1 inh-1	hgDAF-12 ag	DAX1 inh-2	ssDAF12 agonist	Rev-erbA mod	LXRb hcDAF ctr	hcDAF12 ag
O=C(CSc1ccc(-c2cccc([N+](=O)[O-])c2)nn1)N1CCCC1	-1	0	0	2	-1	-7	/	/
CCCC(=O)OC12CCCN(C1)/C(=C/c1ccc(Cl)cc1)C2 (stereo not given)	-1	1	2	/	-1	-3	/	/
CC(C)Sc1nc2c([nH]c3ccccc32)c(=O)n1C	11*	0	0	0	1.0*	7	0	7.1*
COc1ccc(Cl)cc1C(=O)NCC(c1ccco1)N(C)C (stereo not given)	7.3*	1	2	0	0	0	0	4
Cc1oc(-c2nc3ccccc3n2C)cc1C(=O)c1ccccc1	11*	3	9	-2	1.2*	-3	2	13*
CCCCc1cc(=O)oc2cc(OC(C)C(=O)NCC3CCC(C(=O)O)CC3)c(Cl)cc12 (stereo not given)	-2	0	-3	4	-1	0	/	/
COC(=O)C[C@@H]1CC[C@@H]2[C@@H](COc3ccc(NS(=O)(=O)c4ccc(F)cc4)cc3C(=O)N2C)O1	-1	0	-2	/	0	6	/	/
CCC(=O)c1coc2ccc(O)cc12	0	0	-1	0	-1	5	/	/
Cc1nc(NC(=O)CSc2nnc(C3CC3)n2C)sc1C(=O)N(C)C	2	2	1	1	-1	-2	/	/
COc1cc(O)c(C(CC(=O)N2CCCCC2)c2ccc3c(c2)OCO3)c(OC)c1 (stereo not given)	-2	0	-3	-1	-1	-1	/	/
CC(C)Cc1ccc(C(=O)NCCOc2ccccc2)o1	9.9*	3	9	0	0	2	1	7.4*
Cc1cccc2sc(N3CCN(C(=O)C4COc5ccccc5O4)CC3)nc12 (stereo not given)	-1	1	0	-1	-1	0	/	/
CN(CCOc1ccc(Cl)cc1)CC(=O)Nc1ccc(OC(F)F)cc1	-1	0	0	2	-1	5	/	/
CCOC(=O)Cn1cc(CN2CCS(=O)(=O)N(Cc3ccccc3)C(C(=O)OC)C2)nn1 (stereo not given)	1	-1	0	/	1	5	/	/
CCCCc1c(-c2ccccc2OC)ncn1Cc1cccc(F)c1F	0	0	0	/	0	-9	/	/
COc1ccc(Br)cc1Cn1nnc(C(=O)Nc2ccc3c(c2)OCCO3)c1N	-2	-1	-3	0	-2	-5	/	/
O=C(NN=C1c2ccccc2-c2ccccc21)c1ccccc1	2	1	7	2	-2	-7	/	/
COc1ccc(CCn2cnn3c(=O)c4ccccc4nc3c2=O)cc1OC	-1	0	2	/	-1	3	/	/
N=c1c2c(ccn1Cc1ccccc1)Oc1ccc3ccccc3c1C2c1ccccc1 (stereo not given)	-2	/	-3	/	-2	-4	/	/
CCc1ccc(NS(=O)(=O)c2ccc3[nH]cc(C(=O)N4CCc5ccccc54)c(=O)c3c2)cc1	7.3*	3	10	2	1.2*	2	1	5.7*
CC(=O)N1C(=O)/C(=C2\SC(=S)N(c3c(C)n(C)n(-c4ccccc4)c3=O)C2=O)c2ccccc21	9.3*	0	1	1	1.2*	-4	0	0
COc1ccc(C(=O)Nc2nc3ccc(OC)cc3s2)cc1	1	1	8	2	-1	11	/	/
COc1ccc(C(=O)CN2Cc3ccccc3C2=N)cc1	18*	3	13*	3	2.1*	-3	1	9.5*
Cc1ccc(-n2c(SCC(=O)Nc3ccc4c(c3)OCCO4)nnc2-c2ccccn2)cc1	-2	0	4	/	-1	-4	/	/
O=C(Nc1ccccn1)c1ccco1	8.5*	1	3	3	-1	2	0	2
SMILES	hcDAF12 agonist	DAX1 inh-1	hgDAF-12 ag	DAX1 inh-2	ssDAF12 agonist	Rev-erbA mod	LXRb hcDAF ctr	hcDAF12 ag
C/C(=N\NC(=S)Nc1ccc(C)c(C)c1)c1ccc(N2CCOCC2)cc1	6.9*	0	3	0	0	5	0	2
COc1ccc(-c2nc3c(Br)c(N)c(Br)cc3o2)cc1	/	/	/	1	/	0	/	/
CCOC(=O)c1ccc2c(c1)NCc1cccc(OC)c1O2	6.6*	1	13*	1	1.1*	-3	1	7.9*
O=C(/C=C/Nc1ccccc1C(=O)O)c1cccs1	8.4*	1	3	0	-1	3	0	3
O=C(CCn1c(=S)oc2ccccc21)Nc1cccc(F)c1	7.5*	0	-1	-1	-1	1	-1	-2
FC(F)(F)c1nc2cc3nc4ccccc4[nH]c3cc2n1	7.6*	0	2	3	0	1	1	4
COC(=O)[C@@]12CCCCC3=C1N(CCC3)C(=O)[C@H]2CC(=O)NCCC(C)C	-2	-1	-1	/	-1	-10	/	/
O=C(NC(=S)Nc1ccc(Cl)cc1)c1ccccc1	8.0*	1	13*	1	-1	3	1	3
Cn1c(CC(=O)Nc2ccccc2)cc2ccccc21	9.9*	0	9	1	1.0*	-6	0	7.6*
CC1=NN(c2cccc(F)c2)C(=O)/C1=C/c1ccc(N(C)C)cc1	1	0	2	1	0	5	/	/
CC(C)(C)c1ccc(/C=C/C(=O)NC2=NCCS2)cc1	6.6*	4	7	-1	0	8	1	5.7*
Cc1ccc(S(=O)(=O)NC(CCCNC(=O)OCc2ccccc2)C(=O)O)cc1 (stereo not given)	0	0	0	/	-1	5	/	/
COc1ccc(-c2nnc(SCC(=O)NN=Cc3c(O)ccc4ccccc34)n2-c2ccc(OC)cc2)cc1	-2	-2	-4	/	-1	-6	/	/
Cc1ccccc1N=Nc1c(N)[nH]n(-c2ccccc2)c1=O	6.8*	2	8	/	1	1	1	5
c1cncc(-c2nc(-c3ccc4c(c3)OCO4)cs2)c1	6.8*	2	12*	1	0	2	1	5
C[C@H](CO)N1C[C@H](C)[C@@H](CN(C)C(=O)Nc2cccc(F)c2)OCc2cn(nn2)CCCC1=O	0	-1	3	/	-1	-1	/	/
O=c1cccc2n1Cc1cc3ccccc3nc1-2	14*	2	10	3	0	-3	1	9.7*
Fc1cccc(Cl)c1/C=C/c1cnc2ccccc2n1	20*	3	16*	2	2.0*	4	2	22*
Cc1ccc(CN=C2Nc3ccccc3CS2)cc1	9.7*	4.1*	15*	1	0	3	2	10*
